Compound activity as filed in PubChem.
hgDAF12 agonist = hgDAF-12 agonism, primary luciferase screen. HEK293 GAL4-hgDAF12 UAS-luciferase reporter, agonist luminescence; normalized to butyrate control. activation, % at 6.8 µM. actives 1.8% (n = 370,000);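 active = activation above a cutoff set at the mean of all screened compounds plus 3 SD, cut at about 10% in these data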
AHR act = activates the human aryl hydrocarbon receptor; actives 2.5% (n = 320,000); P35869; AHR-responsive luciferase reporter cells, luminescence; activation, % at 5 µM; in the data active = activation above about 47%
Target sequence (P35869 whole entry, looked up): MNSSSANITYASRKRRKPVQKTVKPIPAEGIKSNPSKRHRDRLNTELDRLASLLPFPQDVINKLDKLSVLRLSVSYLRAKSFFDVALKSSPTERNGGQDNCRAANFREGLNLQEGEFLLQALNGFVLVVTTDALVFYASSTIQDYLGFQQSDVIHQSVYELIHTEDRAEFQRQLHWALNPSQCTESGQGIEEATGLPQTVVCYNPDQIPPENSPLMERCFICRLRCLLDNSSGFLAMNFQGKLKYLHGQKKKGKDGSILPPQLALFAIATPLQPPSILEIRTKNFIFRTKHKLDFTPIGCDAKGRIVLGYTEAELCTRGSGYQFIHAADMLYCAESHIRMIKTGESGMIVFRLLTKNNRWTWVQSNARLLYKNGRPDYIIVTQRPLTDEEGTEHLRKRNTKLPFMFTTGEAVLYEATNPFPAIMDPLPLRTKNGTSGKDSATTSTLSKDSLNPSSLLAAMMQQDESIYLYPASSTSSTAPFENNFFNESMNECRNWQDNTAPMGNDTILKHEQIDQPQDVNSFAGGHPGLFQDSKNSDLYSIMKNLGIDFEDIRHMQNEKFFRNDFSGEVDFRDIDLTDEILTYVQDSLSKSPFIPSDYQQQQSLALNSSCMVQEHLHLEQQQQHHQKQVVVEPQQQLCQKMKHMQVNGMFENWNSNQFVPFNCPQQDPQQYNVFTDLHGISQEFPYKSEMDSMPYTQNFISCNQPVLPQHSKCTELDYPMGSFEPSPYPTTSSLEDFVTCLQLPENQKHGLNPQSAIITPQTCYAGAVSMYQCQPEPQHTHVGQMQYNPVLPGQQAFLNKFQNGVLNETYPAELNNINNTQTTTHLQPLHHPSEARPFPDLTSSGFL
hcDAF12 agonist = H. contortus DAF-12 activation, primary screen | HEK293 hcDAF-12 lit1-tk-luc reporter, luminescence; 0% DMSO, 100% Δ7-dafachronic acid | activation, % at 6.8 µM | actives 1.4% (n = 370,000);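 active = activation above the mean of all tested compounds plus 3 SD, cut at about 5.5% in these data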
DAX1 inh-1 = inhibitors of DAX1 repression of SF-1 activated StAR promoter; HEK293T StAR-luciferase reporter, SF-1/DAX-1 repression relief; inhibition, % at 6.8 µM; actives 1.1% (n = 370,000); AID 652010;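 active = inhibition above the mean over all tested compounds plus 3 SD, cut at about 3.6% in these data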;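 note: higher inhibition means more luminescence from relief of DAX-1 repression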
ssDAF12 agonist = activates DAF-12 receptor from parasite S. stercoralis; HEK293 ssDAF-12/GRIP1 lit1-tk-luc reporter, luminescence; % of 3 µM dafachronic acid response; activation, % at 6.8 µM; AID 652126; actives 1% (n = 370,000);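 active = activation above the mean over all tested compounds plus 3 SD, cut at about 0.9% in these data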
DAX1 inh-2 = inhibits human nuclear receptor DAX1 | inhibition, % at 6.75 µM | HEK293 Gal4-DAX1 luciferase reporter, luminescence | actives 0.99% (n = 340,000) | P51843 | AID 504766;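 active = inhibition above the mean over all tested compounds plus 3 SD, cut at about 4.2% in these data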;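 note: inhibition shows as a rise in luminescence from relieved DAX1 repression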
Hits are given with their value. Rows were chosen to be rich in hits. Some 5.7% of all compounds tested hit in one or more screens of this group.

CCOc1ccc(/C=N/NC(=O)c2c(C)n(C)c3ccc(OC)cc23)cc1 was read as hgDAF12 agonist inactive, AHR act inactive, hcDAF12 agonist inactive, DAX1 inh-1 inactive, ssDAF12 agonist inactive and DAX1 inh-2 inactive.
Cc1ccc(NC(=O)CSc2nnc(-c3ccccn3)n2N)c(Br)c1 was read as hgDAF12 agonist inactive, AHR act inactive, hcDAF12 agonist inactive, DAX1 inh-1 inactive and ssDAF12 agonist inactive.
`O=c1[nH]c2ccccc2cc1-c1noc(-c2cccnc2)n1` gave hgDAF12 agonist inactive, AHR act 73.0, hcDAF12 agonist inactive, DAX1 inh-1 inactive, ssDAF12 agonist inactive and DAX1 inh-2 inactive.
For Cc1nc2ccc(S(=O)(=O)Nc3ccc(-c4nc5cccnc5s4)cc3)cc2s1 the results were hgDAF12 agonist inactive, AHR act 69, hcDAF12 agonist inactive, DAX1 inh-1 inactive, ssDAF12 agonist inactive and DAX1 inh-2 inactive.
`Cn1c(=O)n(CC(=O)Nc2ccccc2)c2ccccc21` gave hgDAF12 agonist inactive, AHR act inactive, hcDAF12 agonist inactive, DAX1 inh-1 inactive, ssDAF12 agonist inactive and DAX1 inh-2 inactive.
`Cc1cc(N2CCN(S(=O)(=O)c3ccccc3)CC2)nc2c(C)cccc12` gave hgDAF12 agonist inactive, AHR act 68, hcDAF12 agonist inactive, DAX1 inh-1 inactive, ssDAF12 agonist inactive and DAX1 inh-2 inactive.
`COc1cccc(N=C2CC(C)(C)CC(=O)/C2=C(/O)c2ccccc2)c1` gave hgDAF12 agonist inactive, AHR act inactive, hcDAF12 agonist inactive, DAX1 inh-1 inactive, ssDAF12 agonist inactive and DAX1 inh-2 inactive.
Screening COc1ccc(C(CC(=O)c2ccc(C)cc2)Sc2ccccc2N)cc1 (configuration not stated) returned hgDAF12 agonist inactive, hcDAF12 agonist 5.7, DAX1 inh-1 inactive, ssDAF12 agonist inactive and DAX1 inh-2 inactive.
Screening COc1cccc(/C=C2/Sc3ccc(C(=O)NCCCN4CCCC4)cc3NC2=O)c1 returned hgDAF12 agonist inactive, AHR act inactive, hcDAF12 agonist inactive, DAX1 inh-1 3.7, ssDAF12 agonist inactive and DAX1 inh-2 inactive.
`C=C(CC1([C@@H](NP(=O)(c2ccccc2)c2ccccc2)[C@H]2C[C@@H]2CCCC)CC1)c1ccccc1` gave hgDAF12 agonist inactive, AHR act inactive, hcDAF12 agonist inactive, DAX1 inh-1 inactive, ssDAF12 agonist inactive and DAX1 inh-2 inactive.
CC1=NN(c2nc(-c3ccc(Cl)cc3)cs2)C(=O)C1 was read as hgDAF12 agonist inactive, AHR act inactive, hcDAF12 agonist inactive, DAX1 inh-1 inactive, ssDAF12 agonist inactive and DAX1 inh-2 inactive.
Screening Nc1c(-c2ccccn2)cnn1-c1nc(-c2ccc(F)cc2)cs1 returned hgDAF12 agonist inactive, AHR act 63, hcDAF12 agonist inactive, DAX1 inh-1 inactive, ssDAF12 agonist inactive and DAX1 inh-2 inactive.
Screening CC1CCCCN1C(=O)COC(=O)/C=C/c1ccc2ccccc2n1 (configuration not stated) returned hgDAF12 agonist inactive, AHR act inactive, hcDAF12 agonist inactive, DAX1 inh-1 inactive, ssDAF12 agonist inactive and DAX1 inh-2 inactive.
For CCOc1ccc(NC(=O)c2cc(OC)nc3ccccc23)cc1 the results were hgDAF12 agonist inactive, AHR act 65, hcDAF12 agonist inactive, DAX1 inh-1 inactive, ssDAF12 agonist inactive and DAX1 inh-2 inactive.
For COc1ccc(-c2cc(-c3ccc(OC)cc3)[nH]n2)cc1 the results were hgDAF12 agonist inactive, AHR act inactive, hcDAF12 agonist inactive, DAX1 inh-1 inactive, ssDAF12 agonist inactive and DAX1 inh-2 inactive.
`Cc1cc(=O)c(C(=O)Nc2cccc(C(=O)NC3CC3)c2)nn1-c1ccccc1` gave hgDAF12 agonist inactive, hcDAF12 agonist inactive, DAX1 inh-1 inactive, ssDAF12 agonist inactive and DAX1 inh-2 inactive.
`CN(NC(=O)c1ccc(Cl)cc1)c1ncc(C(F)(F)F)cc1Cl` gave hgDAF12 agonist inactive, AHR act inactive, hcDAF12 agonist inactive, DAX1 inh-1 inactive, ssDAF12 agonist inactive and DAX1 inh-2 inactive.
Cc1ccc2nc(/C(C#N)=C/c3ccc(O)c(O)c3)[nH]c2c1 was read as hgDAF12 agonist inactive, AHR act 62, hcDAF12 agonist inactive, DAX1 inh-1 inactive, ssDAF12 agonist inactive and DAX1 inh-2 inactive.
For O=C(Cc1ccccc1[N+](=O)[O-])Nc1ccc2c(c1)OCO2 the results were hgDAF12 agonist inactive, AHR act 61, hcDAF12 agonist inactive, DAX1 inh-1 inactive, ssDAF12 agonist inactive and DAX1 inh-2 inactive.
Cc1cc(C)cc(C(=O)Nc2cccnc2Cl)c1 was read as hgDAF12 agonist inactive, AHR act inactive, hcDAF12 agonist inactive, DAX1 inh-1 inactive, ssDAF12 agonist inactive and DAX1 inh-2 inactive.
Screening Cc1ccc(/C=C/C(=O)Nc2cccc(S(=O)(=O)N3CCOCC3)c2)o1 returned hgDAF12 agonist inactive, AHR act 59, hcDAF12 agonist inactive, DAX1 inh-1 inactive, ssDAF12 agonist inactive and DAX1 inh-2 inactive.
COc1ccc2cc(C(=O)N3CCN(c4cccc(C)c4C)CC3)[nH]c2c1 was read as hgDAF12 agonist inactive, hcDAF12 agonist inactive, DAX1 inh-1 inactive, ssDAF12 agonist inactive and DAX1 inh-2 inactive.
`O=C(c1[nH]c(C(F)(F)F)nc1-c1ccccc1)N1CCc2ccccc2C1` gave hgDAF12 agonist inactive, hcDAF12 agonist inactive, DAX1 inh-1 inactive and ssDAF12 agonist inactive.
Screening CCOC(=O)C1(Cc2cccc(Cl)c2)CCCN(C(=O)c2cnn(CC)c2)C1 (configuration not stated) returned hgDAF12 agonist inactive, AHR act inactive, hcDAF12 agonist inactive, DAX1 inh-1 inactive, ssDAF12 agonist inactive and DAX1 inh-2 inactive.
`CCCCC(=O)Nc1c2c(nn1-c1cccc(C)c1C)CS(=O)(=O)C2` gave hgDAF12 agonist inactive, AHR act inactive, hcDAF12 agonist inactive, DAX1 inh-1 inactive, ssDAF12 agonist inactive and DAX1 inh-2 inactive.
`CCN(Cc1cc(OC)c(OC)c(OC)c1)S(=O)(=O)c1ccccc1Br` gave hgDAF12 agonist inactive, hcDAF12 agonist inactive, DAX1 inh-1 inactive and ssDAF12 agonist inactive.
Cc1ccccc1CSc1ccc(S(=O)(=O)N2CCCC2)cn1 was read as hgDAF12 agonist inactive, AHR act inactive, hcDAF12 agonist inactive, DAX1 inh-1 inactive, ssDAF12 agonist inactive and DAX1 inh-2 inactive.
`O=C1CC(CC(=O)N/N=C/c2ccccc2[N+](=O)[O-])=NN1` gave hgDAF12 agonist inactive, AHR act 47.4, hcDAF12 agonist inactive, DAX1 inh-1 inactive, ssDAF12 agonist inactive and DAX1 inh-2 inactive.
Screening CC(Sc1ccccn1)C(=O)Nc1ccccc1 (configuration not stated) returned hgDAF12 agonist 13.2, AHR act inactive, hcDAF12 agonist inactive, DAX1 inh-1 inactive, ssDAF12 agonist inactive and DAX1 inh-2 inactive.
`CN(c1cccc(Cl)c1)S(=O)(=O)c1cccc(C(=O)Nc2nc3ccccc3[nH]2)c1` gave hgDAF12 agonist inactive, AHR act inactive, hcDAF12 agonist inactive, DAX1 inh-1 inactive, ssDAF12 agonist inactive and DAX1 inh-2 inactive.
